FLuc counter – qHTS profiling assay for firefly luciferase inhibitor/activator using purifed enzyme and Km concentrations of substrates (counterscreen for miR-21 project); Potency, µM (doses to about 57.5 µM), for inactives: top-dose activity change, negative = inhibition, hits mostly inhibitors; purified FLuc, Km substrates, luminescence inhibition; 360,000 tested, 6.9% active; Luciferin 4-monooxygenase (Photinus pyralis), P08659;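 note: plate controls were vehicle for no effect and reference inhibitor for full effect; nearly all actives have a fitted effect of over 55% in size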
Target sequence (P08659 whole entry, looked up): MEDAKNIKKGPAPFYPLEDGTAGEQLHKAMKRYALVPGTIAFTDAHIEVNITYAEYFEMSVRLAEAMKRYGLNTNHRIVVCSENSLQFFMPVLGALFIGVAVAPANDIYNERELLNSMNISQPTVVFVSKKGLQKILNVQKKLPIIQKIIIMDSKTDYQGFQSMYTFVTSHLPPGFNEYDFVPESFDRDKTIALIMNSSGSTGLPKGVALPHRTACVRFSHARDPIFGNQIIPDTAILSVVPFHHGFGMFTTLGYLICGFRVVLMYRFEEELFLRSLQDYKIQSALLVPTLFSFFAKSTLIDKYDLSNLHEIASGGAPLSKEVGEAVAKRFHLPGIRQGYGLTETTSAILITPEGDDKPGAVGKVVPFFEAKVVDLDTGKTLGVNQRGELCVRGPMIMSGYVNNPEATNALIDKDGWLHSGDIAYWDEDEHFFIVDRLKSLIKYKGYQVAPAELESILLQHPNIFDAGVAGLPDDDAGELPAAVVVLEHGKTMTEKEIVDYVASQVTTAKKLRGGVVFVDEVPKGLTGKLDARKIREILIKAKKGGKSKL
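Purified P. pyralis luciferase (10nM final) with 10uM D-luciferin and 10uM ATP (Km levels) in 50mM Tris acetate pH 7.5, 10mM Mg acetate, 0.01% Tween-20, 0.05% BSA; qHTS 6-point titration, ~60 µM downward; luminescence read.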
Rab9 promoter act – qHTS Assay for Rab9 Promoter Activators | Huh7 Rab9 promoter-luciferase reporter, luminescence, 24 h | Potency, µM (top dose mostly 9.22 µM), without a hit: at the highest dose activation, negative = inhibition, most hits filed as activators | 320,000 tested, 2.8% active; note: % of control where 0% means no effect; nearly all actives have a fitted effect of over 60% in size
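Huh7 cells stably carrying Rab9 promoter–luciferase reporter, plated 1500 cells/well, compound added after 2 h and incubated 24 h at 37 °C; luciferase luminescence then read after 10 min with detection reagent.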
SMN2 splice enh – qHTS Assay for Enhancers of SMN2 Splice Variant Expression | HEK293 SMN2-luciferase splicing reporter, luminescence, 30-36 h | Potency, µM (highest dose often 46.1 µM), inactives show at the top dose activity change, positive = activation, usual class: activators | 210,000 tested, 2.8% active | AID 1458, 2008; note: % of control where 0% means no effect; nearly all actives have a fitted effect of over 55% in size
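qHTS luciferase splicing reporter: luminescence rises when SMN2 exon 7 is included in transfected HEK293 cells. Compound exposure lasted 30-36 h at 37C, with 4.5 mM final sodium butyrate as control, followed by a ONE-Glo read.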
ELG1 genotoxic – qHTS screen for small molecules that induce genotoxicity in human embryonic kidney (HEK293T) cells expressing luciferase-tagged ELG1; HEK293T ELG1-luciferase reporter, luminescence, 16 h; AID 504466, 2011; 330,000 tested, 1.3% active; Potency, µM (highest dose often 46 µM), for the others: top-dose activity change, positive = activation, actives largely listed as activators; note: % of control where 0% means no effect; nearly all actives have a fitted effect of over 60% in size
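16 hr compound incubation (37 °C, 5% CO2) of HEK293T cells carrying luciferase-tagged ELG1; luciferase then measured by ONE-Glo luminescence after 30 min at RT.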
NPC1 prom act – qHTS Assay for NPC1 Promoter Activators; Huh7 NPC1 promoter luciferase reporter, 24 h; Potency, µM (doses to about 9.22 µM), for the others: top-dose activation, actives largely listed as activators; 320,000 tested, 2.4% active; note: % of control where 0% means no effect; nearly all actives have a fitted effect of over 60% in size
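In 1536-well qHTS, Huh7 cells harboring an NPC1 promoter–luciferase construct received compound for 24 h; activation was quantified by luminescence following luciferase reagent addition.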
* hit, by the source's call; ? = inconclusive; nt = no result given; [ ] = another dose, or the depositor's remark. Compounds with a hit are over-represented: about 7.4% of the library has one in this group of screens. Calls come from the whole dose curve; as a rule, active = well fitted curve in the direction sought with a large enough effect; inconclusive = small, poorly fitted or top-dose-only effect, or another doubt; inactive = no such curve, though single readings can be large; an effect the other way counts as inactive or inconclusive. Potency is the fitted concentration of half-maximal effect.

SMILES	FLuc counter	Rab9 promoter act	SMN2 splice enh	ELG1 genotoxic	NPC1 prom act
O=C(Nc1nc2nccc(-c3ccccc3)n2n1)c1ccc(F)cc1	1%	11%	-24%	1%	-6%
NS(=O)(=O)c1cccc(NC(=O)CCSc2ccccc2Cl)c1	17µM*	?	?	?	?
O=C(O)[C@H](C1NCCS1)N1Cc2ccccc2C1 (stereo not given in full)	nt	nt	-7%[9.22 µM]	nt	nt
CC(C)(C)c1csc(NC(=O)C2COc3ccccc3O2)n1 (stereo not given)	15µM*	?	nt	?	?
COC(=O)c1ccc(NC(=S)Nc2ccccn2)cc1	?	1.8µM*	11µM*	?	2.8µM*
Cc1ccc2nc(N/C(=N/S(=O)(=O)c3ccc(F)cc3)c3ccccc3)sc2c1	8.5µM*	?	?	15%	13%
Cc1nn2cc(-c3ccccc3)nc2s1	4.3µM*	1µM*	10µM*	?	0.35µM*
O=C(Nc1cccc([N+](=O)[O-])c1)c1ccncc1	1%	-1%	-10%	5%	-4%
Cc1nc2ccccc2c(=O)n1/N=C/c1ccccc1Cl	11µM*	?	nt	?	?
CCOc1ccc(CC(=O)NCc2cn3c(C)csc3n2)cc1	1%	1%	-20%	-1%	-2%
O=c1oc2ccccc2cc1-c1ccc(O)cc1	12µM*	3.5µM*	?	?	?
COc1ccc(OCC(=O)Nc2ccc(C)cc2)cc1	?	3%	9%	18%	-2%
N#CCSc1nc2[nH]ncc2c(=O)n1-c1ccccc1Br	0.13µM*	0.32µM*	nt	?	?
O=C(Nc1c(F)cc(F)cc1Br)c1cc(-c2ccco2)on1	-6%	16%	-5%	2%	3%
Clc1ccc(-c2noc(CN3CCN(c4ccccc4)CC3)n2)cc1	-3%	-9%	-17%	15%	-1%
CCOC(=O)c1ccc(-c2ccc(/C=C(\C#N)C(=O)Nc3cccc(C)c3)o2)cc1	-4%	nt	nt	nt	nt
O=C(O/N=C1/CCSc2ccccc21)c1ccccc1	0.67µM*	-5%	-12%	0%	7%
Cc1ccc(-c2cn3nc(N4CCC(C(=O)Nc5ccccc5C)CC4)sc3n2)cc1	2%	nt	nt	nt	nt
CNC(=O)c1cc(Oc2ccc(NC(=O)Nc3ccc(Cl)c(C(F)(F)F)c3)cc2)ccn1	-12%	-22%	nt	-9%	-9%
CCCOc1ccc(C2C(=O)N(C3CCCCC3)CC(=O)N2CCc2ccccc2)cc1OC (stereo not given)	-1%	nt	nt	nt	nt
COc1cccc(-c2noc(-c3cc(C(C)C)[nH]n3)n2)c1OC	17µM*	nt	nt	nt	nt
COc1ccc(OCc2cc(C(=O)NC3CCOC(C)(C)C3)no2)c2ccccc12 (stereo not given)	8.5µM*	3.5µM*	nt	?	2.8µM*
N/C(=N\OC(=O)c1cccc(Cl)c1)c1cccnc1	6.7µM*	11%	11%	10µM*	17%
CN(c1ccc(C(=O)NCCc2ccccc2)cc1)S(C)(=O)=O	5.4µM*	0.63µM*	14µM*	1.6µM*	1.4µM*
O=C(O)COCC(=O)Nc1ccc2c(c1)oc1ccccc12	17µM*	0%	nt	1%	-2%
SMILES	FLuc counter	Rab9 promoter act	SMN2 splice enh	ELG1 genotoxic	NPC1 prom act
Cc1ccc(-c2nnn(CC(=O)N(c3ccccc3)C(C(=O)NC3CCCC3)c3ccncc3)n2)o1 (stereo not given)	4%	-1%	nt	21%	-3%
CN1CCN(c2ncc3ncc(=O)n(Cc4cccs4)c3n2)CC1	nt	nt	5%	nt	nt
C/C(=N\NC(=O)C1COc2ccccc2O1)c1ccccn1 (stereo not given)	-11%	-25%	-76%	12µM*	-12%
CC1(C(=O)OCC(=O)Nc2ccc3ccccc3c2)CC1(Cl)Cl (stereo not given)	19µM*	26%	0%	1%	17%
O=C(Nc1ccc(N2CCN(c3ncccc3C(F)(F)F)CC2)nc1)c1cccs1	?	-16%	nt	-23%	-6%
Oc1ccc(-c2csc(Nc3ccccn3)n2)cc1O	9.5µM*	-14%	nt	3.7µM*	?
CCCCC(=O)OCC(=O)Nc1ccc(SC(F)F)cc1	21µM*	4%	-5%	2%	2%
Cc1cccc(Nc2nnc(SCC(=O)Nc3ccccc3[N+](=O)[O-])s2)c1	7.6µM*	12%	3%	-5%	3%
Cc1ccc(SCc2cc(=O)[nH]c(SCC(=O)Nc3cc(Cl)ccc3Cl)n2)cc1	27µM*	-5%	-8%	-1%	-2%
COc1ccc(OCCCSc2ncccn2)cc1	13µM*	?	25µM*	10µM*	?
CC(=O)Cc1nsc(NC(=O)c2ccc(-c3cc(Cl)ccc3Cl)o2)n1	13µM*	-1%	-14%	-6%	-11%
CCN(CC(=O)Nc1ccc(OC)cc1)CC(=O)Nc1ccc2c(c1)OCO2	3%	1%	nt	0%	-3%
Cc1ccc(NC(=O)CSc2ncc3ccccn23)cc1C	?	24%	15%	6%	20%
Cc1sc2ncnc(Nc3ccc(O)cc3)c2c1C	-11%	2%	nt	7%	0%
COc1ccc(/C=C2\N=C(c3ccc(C)cc3)OC2=O)cc1	?	4%	nt	0%	-2%
COc1ccccc1C(=O)Nc1ccc(C(=O)Nc2ccccc2C(=O)O)cc1	0%	4%	nt	-8%	2%
COc1ccc(CCNC(=O)COC(=O)c2cc(=O)[nH]c3ccccc23)cc1	nt	nt	nt	0%	nt
Cc1nn(C)c(Cl)c1/C=N/OC(=O)c1ccc(F)cc1	17µM*	1%	9%	0%	-2%
CCOC(=O)c1ccc2nc(NC(=O)C(C)C)sc2c1	9.5µM*	3.5µM*	11µM*	?	1.1µM*
COc1ccc(/C=N\NC(=O)O)cc1	nt	nt	-7%[9.22 µM]	nt	nt
CCN1CCN(Cc2ccc(NC(=O)Nc3ccc(SC)cc3)cc2)CC1	17µM*	?	?	?	29%
COc1cccc(C2=NC(C)(C)NC(c3ccccc3O)C2)c1 (stereo not given)	8.5µM*	3%	-4%	1%	-2%
COC(=O)c1sccc1NC(=S)Nc1ccc(F)cc1	0%	0%	17%	0%	1%
NC(=O)NNC1=Nc2cccc3cccc1c23	2%	0%	-4%	-6%	-12%
NC(=O)c1cn(-c2ccccc2)nc1-c1cc2ccccc2oc1=O	3%	-4%	-6%	2%	-1%
Cc1nc2ccc(NC(=O)N(C)c3ccccc3)cc2s1	13µM*	?	22µM*	?	?
CSc1ccccc1NC(=O)COC(=O)c1c[nH]c(=O)[nH]c1=O	1%	3%	nt	-2%	16%
Cc1nccc(-c2cccc(NC(=O)Nc3ccc(Cl)cc3)c2)n1	4.8µM*	-3%	nt	-14%	-5%

Screens deposited in PubChem by National Center for Advancing Translational Sciences (NCATS).
